The list is not random: actives were taken first. Their share in the collection is about 21%.
CHX counter = Cycloheximide Counterscreen for Small Molecule Inhibitors of Shiga Toxin. cell reporter, cycloheximide protein synthesis inhibition counterscreen. max response, %. actives 12% (n = 300,000). AID 2314, 2010; in the data active means max response mostly above about 13%, no sharp cut-off; inactive means mostly below about 14%; further: read at 38.3 µM for the half of the compounds with a filed dose; 0% is about no effect
Pf growth 48h = Primary qHTS for delayed death inhibitors of the malarial parasite plastid, 48 hour incubation; P. falciparum luciferase growth in erythrocytes, 48 h; Potency, µM (highest dose often 28.7 µM), for inactives: at the top dose activity change, negative = inhibition, usual class: inhibitors; actives 5.9% (n = 310,000); further: potency means the concentration at half of the fitted maximal effect; on the % scale 0 is the no-effect control and ±100 the full control effect
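In quantitative HTS format, infected erythrocytes bearing luciferase-reporter parasites were treated for a single generation at 37 C. Luminescence after adding detection reagent served as the growth measure.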
NS1 function inh = qHTS Assay for Inhibitors of Influenza NS1 Protein Function. Potency, µM (doses to about 46.1 µM), for inactives: at the top dose activity, positive = more growth. actives 0.4% (n = 270,000). AID 2326, 2010; calls by dose curve; further: potency means the concentration at half of the fitted maximal effect; actives are rising curves; nearly all actives have a fitted effect of over 50% in size
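A cell-based growth assay was used: compounds that relieve NS1-induced slow growth of budding yeast raise OD600. Assay medium was yeast nitrogen base with ammonium sulphate and -URA supplement, pH 6.0, with 2% galactose.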
FBPA Giardia inh = qHTS Assay for Inhibitors of Fructose-1,6-bisphosphate Aldolase from Giardia Lamblia. A8B2U2. Potency, µM (highest dose often 59.6 µM), for inactives: at the highest dose activity, negative = inhibition, most hits filed as inhibitors. purified Giardia FBPA. actives 0.71% (n = 290,000); further: potency means the concentration at half of the fitted maximal effect; on the % scale 0 is the no-effect control and ±100 the full control effect; nearly all actives have a fitted effect of over 55% in size
Target sequence (A8B2U2 whole entry, looked up): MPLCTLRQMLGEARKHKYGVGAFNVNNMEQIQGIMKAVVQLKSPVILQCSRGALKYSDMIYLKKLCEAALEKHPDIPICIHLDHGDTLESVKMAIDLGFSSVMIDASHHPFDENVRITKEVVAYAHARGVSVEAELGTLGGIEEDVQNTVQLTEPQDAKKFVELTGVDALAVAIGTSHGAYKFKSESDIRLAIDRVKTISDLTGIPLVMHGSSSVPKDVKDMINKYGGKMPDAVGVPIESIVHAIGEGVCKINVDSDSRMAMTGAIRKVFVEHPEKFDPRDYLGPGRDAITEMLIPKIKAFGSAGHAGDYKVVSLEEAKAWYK
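40 nM FBPA preincubated 10 min at RT with compound (up to 57.5 uM final), then substrate plus GAPDH/TPI/NAD/arsenate coupling and diaphorase/resazurin added. Fluorescence read after 20 min at RT, 525/598 nm.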
Pf growth 96h = Primary qHTS for delayed death inhibitors of the malarial parasite plastid, 96 hour incubation; P. falciparum luciferase reporter growth, 96 h; Potency, µM (doses to about 28.7 µM), for the others: at the top dose activity change, negative = inhibition, actives largely listed as inhibitors; actives 6.9% (n = 320,000); AID 504834, 2011; further: potency means the concentration at half of the fitted maximal effect; on the % scale 0 is the no-effect control and ±100 the full control effect
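Cell-based qHTS: luciferase-tagged P. falciparum in erythrocytes (2% hematocrit, 0.05% parasitemia final) incubated with compounds for 96 hours, 37 C, 5% CO2; luciferase detection reagent then added and luminescence measured.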
Shiga inhibitor = A qHTS for Small Molecule Inhibitors of Shiga Toxin. Vero cells, Shiga toxin protein synthesis inhibition reporter. inhibition, % at 38.7 µM. actives 9.2% (n = 290,000). AID 2315, 2010; in the data active means inhibition mostly above about 28%, no sharp cut-off; inactive means mostly below about 43%; further: 0% is about no effect
Active calls of the source: *; ? = inconclusive; . = no result given; + = active, no number; [ ] = remark or other dose. Unless noted, the call rests on the fitted dose curve; in most records, active means well fitted curve in the direction sought with a large enough effect; inconclusive means small, poorly fitted or top-dose-only effect, or another doubt; inactive means no such curve, though single readings can be large; an effect the other way counts as inactive or inconclusive.

SMILES	CHX counter	Pf growth 48h	NS1 function inh	FBPA Giardia inh	Pf growth 96h	Shiga inhibitor
O=C(Nc1cccc(F)c1)Nc1ccnn1C1CCN(C(=O)c2cscn2)CC1	41.3*	1.2%	4.4%	-7.1%	0.6%	51.2*
Cc1ccc(-c2nnc(CCC(=O)NCc3csc(C)n3)o2)s1	8.1	8.9%	-0.6%	4.8%	19.0%	37.8
O=C(Cc1ccc(-c2ccccc2)cc1)NNC(=S)NCc1ccco1	31.9	0.8%	.	8.7%	?	56.0*
CCC(C)NC(=O)Cn1nc(Cc2ccncc2)c2ccccc2c1=O (stereo unspecified)	0.6	-9.0%	-0.8%	1.3%	6.57µM*	22.2
COC(=O)C1=C(C(=O)OC)[C@@H]2Nc3ccccc3[C@@]23C[C@@H](C(=O)OC)N(S(=O)(=O)c2ccc4c(c2)OCCN4C)C3=N1	.	.	.	1.2%[12.9 µM]	.	.
CC1CN(C(=O)c2cccc(S(=O)(=O)Nc3ccccc3Cl)c2)CC(C)O1 (stereo unspecified)	-3.6	-7.5%	3.5%	.	3.1%	15.7
CCCCOC(=O)CSc1n[nH]c(=O)[nH]c1=O	0.7	.	-10.0%	-7.2%	13.1µM*	15.6
O=C(CCl)N(c1ccccc1)C1CCCCC1	-5.7	10.4µM*	.	?	13.1µM*	-26.4
CCc1cc(C(=O)N2CCN(S(=O)(=O)c3ccc(Cl)cc3)CC2)sc1C	.	9.28µM*	.	.	9.28µM*	.
CC(=C/c1ccc(C(C)C)cc1)/C=N/NC(=O)Cn1nc(C)cc1C	18.0*	-9.6%	8.6%	5.2%	2.1%	65.3
CC(=O)Nc1ccc(Nc2cc(C)nc3c(-c4ccccc4)c(C)nn23)cc1	6.9	?	-20.3%	-6.8%	3.7µM*	14.8
O=C1C(=Cc2cccs2)C(=O)c2ccccc21	45.9*	2.2%	-23.3%	?	1.7%	27.5
CCOC(=O)N/N=C/c1cc(C)n(-c2ccccc2)c1C	35.0*	?	-15.9%	-6.8%	?	71.2*
O=C(NC1CC1)c1ccc2c(c1)N(Cc1ccccc1)CCS2	9.6	-22.7%	19.8%	.	11.7µM*	16.5
Cc1ccc(C)c(Nc2ncccc2C(=O)NCc2cccs2)c1	11.2	12.6%	-30.3%	-1.7%	9.28µM*	1.5
CC(C)(C)OC(=O)CC12CCCCC1NC(=O)O2 (stereo unspecified)	1.0	-12.5%	2.0%	6.1%	-11.6%	9.5
COc1ccccc1Oc1ccc(-c2cnc3ccccc3n2)cc1[N+](=O)[O-]	61.6*	?	12.1%	-1.2%	69.1%	72.9*
O=C(Nc1cccc(S(=O)(=O)N2CCOCC2)c1)c1ccc2ccccc2n1	30.0*	?	4.2%	-14.1%	-25.3%	33.7
Cc1cc(O)ccc1Cl	.	2.2%	.	?	-2.1%	.
CC(C(=O)Nc1ccc(Cl)cc1)N1C(=O)NC2(CCCC2)C1=O (stereo unspecified)	-2.7	18.0%	-0.1%	1.9%	1.2%	3.6
COC(=O)/C(C#N)=C/c1c[nH]c2ccccc12	37.3*	6.8%	.	-3.9%	?	102.9*
O=C1CCCC/C1=N\Nc1ccc(OCc2ccccc2)cc1	21.5*	0.4%	-32.2%	0.8%	23.0%	55.5*
Cn1c(CCN2CCN(c3ccccn3)CC2)nc2cc(NS(=O)(=O)c3ccccc3)ccc21	8.6	?	-0.5%	-3.6%	?	-4.8
Oc1ccccc1N=Cc1sc2ccccc2c1Cl	40.0*	?	-36.2%	-25.6%	?	29.3*
CO[C@H]1COC(=O)[C@H](C)NC(=O)C/C=C\[C@@H](C)[C@H](OC)COC(=O)[C@@H](OCc2ccccc2)/C=C\[C@@H]1C	.	.	.	0.2%[12.9 µM]	.	.
SMILES	CHX counter	Pf growth 48h	NS1 function inh	FBPA Giardia inh	Pf growth 96h	Shiga inhibitor
CCOC(=O)CNc1nc(Cl)nc(NC(C)(C)C)n1	8.3	1.8%	.	0.6%	13.1µM*	15.9
CO[C@H]1COC(=O)[C@H](C)NC(=O)C/C=C\[C@@H](C)[C@@H](NS(=O)(=O)c2ccc(C)cc2)COC(=O)[C@H](OCc2ccccc2)/C=C\[C@@H]1C	.	.	.	1.3%[12.9 µM]	.	.
CC1(C)CC(=O)C2=C(C1)Oc1nc3ccccc3cc1C2C(C#N)C#N (stereo unspecified)	-0.9	0.657µM*	-4.4%	-21.5%	-1.0%	-3.4
O=C(COc1ccccc1)Nc1nc(-c2ccncc2)cs1	-0.4	?	11.1%	.	?	-7.3
Cc1ccc(-n2c(SCC(=O)c3c(N)n(C4CC4)c(=O)[nH]c3=O)nnc2N2CCOCC2)cc1	.	10.4µM*	.	.	?	.
CC[C@H](C)[C@H](NC(=O)[C@H](Cc1ccccc1)NC(=O)[C@H](C)NC(=O)[C@H](CC(=O)O)NC(=O)[C@H](CCCCN)NC(=O)[C@H](CO)NC(=O)[C@@H]1CCCN1C(=O)[C@@H]1CCC(=O)N1)C(=O)NCC(=O)N[C@@H](CC(C)C)C(=O)N[C@@H](CCSC)C(N)=O	6.4	.	.	1.6%	.	-8.2
CC(Nc1ccc(Br)cc1)C(=O)Nc1cccc(S(=O)(=O)N2CCOCC2)c1 (stereo unspecified)	.	?	.	.	69.3%	.
O=C(OCC(=O)N1CCN(c2ccccc2)CC1)c1ccc(Cl)cc1[N+](=O)[O-]	.	4.8%	.	.	9.7%	.
CCc1nonc1NC(=O)c1oc2ccc(F)cc2c1C	18.3*	3.3%	0.0%	-5.4%	?	30.6
C/C(=N\NC(=O)CCC(=O)Nc1ccc(C)c(C)c1)C1CC1	10.9	-3.1%	11.2%	.	?	14.7
CCC(C)c1ccc(OCc2ccc(C(=O)O)o2)cc1 (stereo unspecified)	70.5*	324.5%	-41.0%	19.5%	-9.0%	105.3*
COc1ccc(CO[C@@H]2O[C@H](CO)[C@@H](O)[C@H](O)[C@H]2NC(C)=O)cc1OC	-1.5	33.3%	2.1%	7.2%	29.4%	32.9
NS(=O)(=O)c1ccc(N=Nc2nc3[nH]cnc(=S)c3[nH]2)cc1	.	.	7.6%	.	.	.
O=C1C(=O)N(C2CCS(=O)(=O)C2)C(c2cccc(O)c2)/C1=C(/O)c1ccc(Cl)cc1 (stereo unspecified)	7.4	25.1%	9.3%	-13.7%	20.7%	-3.6
O=C1c2ccccc2-c2ccc(C(=O)N3CCOCC3)cc21	22.4*	21.4%	-4.8%	-2.9%	.	12.7
COCCn1c(=O)c(-c2ccccc2)nc2cnc(Nc3ccccc3)nc21	.	.	.	0.2%	.	.
COc1ccc(NCC(=O)Nc2ccc(Br)cc2F)c(OC)c1	7.7	?	-32.0%	?	?	4.1
O=C1/C(=C/c2ccccc2Cl)SC(=S)N1CCC(=O)N1CCCCC1CCO (stereo unspecified)	9.1	?	-9.7%	-3.3%	?	5.0
CSc1ccc(Cl)c(C(=O)Nc2ccc(C)cn2)c1	24.6*	24.2%	-1.7%	-4.7%	2.1%	35.6

Assay outcomes (PubChem BioAssay)
